PubChem BioAssay (NCATS)
Results filed as inconclusive are left out. Active and inactive are the calls of the source. Calls come from the whole dose curve; as a rule, active = well fitted cell-killing curve with a large enough effect; inconclusive = small, poorly fitted or top-dose-only effect; inactive = no such curve, though single readings can be large or run the other way.

Experiment: Quantitative High-Throughput drug screen in 47 multiple myeloma cell lines against the NCATS MIPE library collection: JIM3_ECACC cell viability assay (AID 1918963; note: nearly all actives have a fitted effect of over 35% in size)
Details: JIM3 myeloma viability, CellTiter-Glo ATP, 48 h; series mostly up to 45.8 µM; viability, percent of control: at the top concentration
Description: PI: Beverly A. Mock Ph.D.
Laboratory of Cancer Biology and Genetics,
Center for Cancer Research, National Cancer Institute,
National Institute of Health, Bethesda, Maryland
Drug resistance and disease progression are common in multiple myeloma (MM) patients, underscoring the need for new therapeutic combinations. […] We hypothesized that effective combinations would reduce MYC expression and enhance p16 activity. […] These preclinical data identify potentially useful drug combinations for evaluation in drug-resistant MM and reveal potential mechanisms of combined drug sensitivity.
Described herein is the primary MIPE qHTS used to cherrypick compounds. Validated compounds were then further tested for potential synergistic activiy.
[1] Peat TJ, Gaikwad SM, Dubois W, Gyabaah-Kessie N, Zhang S, Gorjifard S, Phyo Z, Andres M, Hughitt VK, Simpson RM, Miller MA, Girvin AT, Taylor A, Williams D, D'Antonio N, Zhang Y, Rajagopalan A, Flietner E, Wilson K, Zhang X, Shinn P, Klumpp-Thomas C, McKnight C, Itkin Z, Chen L, Kazandijian D, Zhang J, Michalowski AM, Simmons JK, Keats J, Thomas CJ, Mock BA. Drug combinations identified by high-throughput screening promote cell cycle transition and upregulate Smad pathways in myeloma. Cancer Lett. 2023 Aug 1;568:216284. doi: 10.1016/j.canlet.2023.216284. Epub 2023 Jun 24. PMID: 37356470; PMCID: PMC10408729.
SEQUENCE No. (e.g., 1, 2, 3, etc.); […] (e.g., Cells, Incubation, Reagent, etc.); VALUE and DESCRIPTION.
1; Cells; 5 uL; white, solid bottom 1536-well Greiner assay plate.
2; Compounds; 23 nL; Kalypsis pin tool (Wako USA) equipped with a 1536-well pin head to transfer to the assay plates.
3; Incubation; 48 hours; 37C incubation.
4; Reagent;5uL; CellTiter Glo (Promega).
5; Detector; 425V; Luminescence; Viewlux PerkinElmer.
NOTES (numbers refer to Sequence numbers above)
1. The cell-based screening methods employed in this study were like those previously published. Briefly, the corresponding myeloma cell lines were screened in 1,536-well plates with 500 cells, 5-uL per well for inhibition of cell viability (assessed by measuring ATP levels with CellTiterGlo).
2. NCATS MIPE 4.0 library of approved and investigational drugs were added using the Kalypsis pin tool. Wells treated with DMSO only for 100% viability and media only wells for 0% viability were used as controls.
3. The assay plates were covered and incubated for 48 hours in a 37C, 5% CO2 incubator with controlled humidity.
4. After 48 hours, CellTilter-GloTM luminescent substrate mix (Promega) reagent was added to the assay plate and plates we incubated for 5 min at room temperature.
5. Signal was measured as median relative luminescence units on a ViewLux (PerkinElmer) multiplate reader.
[1] Heske CM, Davis MI, Baumgart JT, Wilson K, Gormally MV, Chen L, Zhang X, Ceribelli M, Duveau DY, Guha R, Ferrer M, Arnaldez FI, Ji J, Tran HL, Zhang Y, Mendoza A, Helman LJ, Thomas CJ. Matrix Screen Identifies Synergistic Combination of PARP Inhibitors and Nicotinamide Phosphoribosyltransferase (NAMPT) Inhibitors in Ewing Sarcoma. Clin Cancer Res. 2017 Dec 1;23(23):7301-7311. doi: 10.1158/1078-0432.CCR-17-1121. Epub 2017 Sep 12. PMID: 28899971; PMCID: PMC6636827.
Potency is the fitted concentration of half-maximal effect.

Structure (SMILES) | viability, percent of control | Potency
COc1c(O)cc2c(c1O)[C@@H]1O[C@H](CO)[C@@H](O)[C@H](O)[C@H]1OC2=O | 106% (inactive) | –
COc1cc2nc(N3CCN(C(=O)C4CCCO4)CC3)nc(N)c2cc1OC (stereo not given) | 106% (inactive) | –
CCCCC(CC)COC(=O)C(C#N)=C(c1ccccc1)c1ccccc1 (stereo not given) | 119% (inactive) | –
CC(S)C(=O)NCC(=O)O (stereo not given) | 118% (inactive) | –
CN(C)CCc1c[nH]c2ccc(Cn3cncn3)cc12 | 127% (inactive) | –
Oc1ccc(OCc2ccccc2)cc1 | 100% (inactive) | –
COCCCOc1ccnc(CS(=O)c2nc3ccccc3[nH]2)c1C (stereo not given) | 91.6% (inactive) | –
Cc1c(OCC(F)(F)F)ccnc1CS(=O)c1nc2ccccc2[nH]1 (stereo not given) | – | 16.6 µM (active)
Nc1nc(N)c(N=O)c(OCC2CCCCC2)n1 | – | 9.35 µM (active)
NNc1nncc2ccccc12 | 113% (inactive) | –
C[Se]CCC(N)C(=O)O (stereo not given) | 95.8% [at 92.2 µM] (inactive) | –
Cc1ccc(S(=O)(=O)NC(=O)NN2CC3CCCC3C2)cc1 (stereo not given) | – | 23.5 µM (active)
N[C@@H](Cc1cc(I)c(Oc2cc(I)c(O)c(I)c2)c(I)c1)C(=O)O | 114% (inactive) | –
CCC1=C(C)CN(C(=O)NCCc2ccc(S(=O)(=O)NC(=O)NC3CCC(C)CC3)cc2)C1=O (stereo not given) | 118% (inactive) | –
Cc1cccc(C#Cc2ccccc2)n1 | 119% (inactive) | –
O=C(O)CCNC(=O)c1ccc(N=Nc2ccc(O)c(C(=O)O)c2)cc1 | 113% (inactive) | –
Nc1ccc(S(N)(=O)=O)cc1 | 116% (inactive) | –
NCCCCNCCCN | – | 18.7 µM (active)
NC(=O)Cc1cccc(C(=O)c2ccccc2)c1N | 112% (inactive) | –
CCN(CCO)CCCC(C)Nc1ccnc2cc(Cl)ccc12 (stereo not given) | 110% (inactive) | –

Structure (SMILES) | viability, percent of control | Potency
COC(=O)N[C@H](C(=O)N[C@@H](Cc1ccccc1)[C@@H](O)CN(Cc1ccc(-c2ccccn2)cc1)NC(=O)[C@@H](NC(=O)OC)C(C)(C)C)C(C)(C)C | 101% (inactive) | –
S=c1nc[nH]c2nc[nH]c12 | – | 16.6 µM (active)
C=CCc1cc(OC)c(O)c(C(=O)NCCO)c1 | 117% (inactive) | –
Cc1nc(-c2ccc(OCC(C)C)c(C#N)c2)sc1C(=O)O | 112% (inactive) | –
O=c1c(O)c(-c2ccc(O)cc2O)oc2cc(O)cc(O)c12 | 85.9% (inactive) | –
COC(=O)C1=C(C)NC(C)=C(C(=O)OCCCN2CCC(c3ccccc3)(c3ccccc3)CC2)C1c1cccc([N+](=O)[O-])c1 (stereo not given) | 127% (inactive) | –
CCCCCCCCCCCCCCCCCCCCCCO | 117% (inactive) | –
O=C(NCC1CCCCN1)c1cc(OCC(F)(F)F)ccc1OCC(F)(F)F (stereo not given) | – | 8.33 µM (active)
C[C@]12CCC(=O)C=C1CC[C@@H]1[C@H]2[C@@H](O)C[C@@]2(C)[C@H]1CC[C@]2(O)C(=O)CO | 113% (inactive) | –
Nc1ccn([C@@H]2O[C@H](CO)[C@@H](O)C2O)c(=O)n1 (stereo not given in full) | 122% (inactive) | –
CCCOc1ccc2nc(NC(=O)OC)[nH]c2c1 | – | 0.0066 µM (active)
CNC[C@H](O)c1ccc(O)c(O)c1 | – | 38.2 µM (active)
O=C(O)c1cn(-c2ccc(F)cc2)c2cc(N3CCNCC3)c(F)cc2c1=O | 100% (inactive) | –
CC(C)Oc1ccc2c(=O)c(-c3ccccc3)coc2c1 | 118% (inactive) | –
CC1Cc2ccccc2N1NC(=O)c1ccc(Cl)c(S(N)(=O)=O)c1 (stereo not given) | 104% (inactive) | –
Cc1cc2c(s1)Nc1ccccc1N=C2N1CCN(C)CC1 | 132% (inactive) | –
CCOC(=O)c1c(C)n(C)c2ccc(O)cc12 | 106% (inactive) | –
Cc1cccc(-c2[nH]ncc2-c2ccc3ncccc3n2)n1 | 105% (inactive) | –
CCC(C)(Oc1ccc(C2(c3ccc(OC(C)(CC)C(=O)O)cc3)CCCCC2)cc1)C(=O)O (stereo not given) | 113% (inactive) | –
OC(CN1CCN(c2cccc(Cl)c2)CC1)C(c1ccccc1)c1ccccc1 (stereo not given) | 111% (inactive) | –
